# Chlamy TAG – inducers of triacylglycerol accumulation in Chlamydomonas reinhardtii algae. 44,000 compounds, 0.84% hits. AID 1159537. Chlamydomonas reinhardtii TAG, Nile Red fluorescence, 72 h. calls only at 10 µM (by protocol); call rule not given here;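 also: hits raise Nile Red signal meaning more stored TAG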
# Starred values were filed as active, the others as inactive; i = inactive; + = active, no number. This excerpt belongs to a sample that is enriched for hits.
SMILES,Chlamy TAG
CC(C)(C)C(=O)NCCC12CC3CC(CC(C3)C1)C2,i
Cc1cc(Cl)c(OCCOCCn2ccnc2)c(Br)c1,i
OC(COc1ccc(Cl)cc1Cl)CN1CCc2ccccc2C1 (configuration not stated),i
CN1CCN(CCOCCOc2ccccc2-c2ccccc2)CC1,i
Cc1ccc(C(=O)c2ccc(N3CCN(C)CC3)c(F)c2)cc1C,+
Cc1ccc(OCCCCN2CCCCC2)cc1,i
CCc1ccc(C2C(C#N)=C(SCC(=O)c3ccc([N+](=O)[O-])cc3)NC(C)=C2C(C)=O)cc1 (configuration not stated),i
Brc1ccccc1-c1cn2ccccc2n1,i
O=C(Nc1ccc(S(=O)(=O)Nc2nccs2)cc1)C1CCCO1 (configuration not stated),i
COc1ccc(Cl)cc1NC(=O)c1ccc(Br)o1,i
Cc1cc(C)cc(OCC(=O)Nc2ccc([N+](=O)[O-])cc2)c1,i
CC1=Nc2ccc(Br)cc2C(c2ccccc2Cl)N1CC(=O)NN (configuration not stated),i
O=C(Nc1ccc([N+](=O)[O-])cc1NC(=O)C1CCCCC1)C1CCCCC1,i
COc1cc(C)c(CN2CCC(N3CCCCC3)CC2)cc1C,i
Cc1ccccc1CNC(=O)CN(c1ccccc1F)S(C)(=O)=O,i
Cc1cc(OCC(O)CN2CCN(CCO)CC2)ccc1C(C)C (configuration not stated),+
Cc1cccc(NC(=O)CN(c2ccc([N+](=O)[O-])cc2)S(=O)(=O)c2ccccc2)c1C,i
CN(C)c1ccc(NC(=O)Nc2ccc3nc(-c4ccccn4)c(-c4ccccn4)nc3c2)cc1,+
CCc1cccc(OCC(=O)Nc2cc(OC)c(OC)cc2C(=O)O)c1,+
Cc1ccc(S(=O)(=O)Nc2ccc(N)cc2C)cc1,i
O=C(O)C1CCN(C(=O)c2ccc(F)cc2)CC1,+
NC(=O)c1ccc(-c2nnc(Nc3ccc(C(=O)Nc4ccccc4)cc3)c3ccccc23)cc1,i
c1ccc(CCN2CCN(Cc3ccccc3)CC2)cc1,i
CC(C)Cc1nnc(NC(=O)Cc2ccc(F)cc2)s1,i
Cc1cccc(C)c1NC(=O)CSCc1ccccc1Cl,i
SMILES,Chlamy TAG
O=C(CCC1CCCCC1)NCc1ccc2c(c1)OCO2,i
C=CCNCC(=O)NC12CC3CC(CC(C3)C1)C2,+
Clc1ccc(OCCCN2CCOCC2)c(Br)c1,+
COc1cc(NC(=O)c2cccnc2)c(OC)cc1Br,i
COc1ccccc1N(C(F)F)S(=O)(=O)c1cccs1,i
Nc1nnc(SCc2cccc(Oc3ccccc3)c2)s1,i
O=C(CCN1CCc2ccccc2C1)Nc1cccc(Cl)c1,i
O=C(/C=C/c1ccc(-c2ccc(F)cc2)o1)c1cccs1,i
Cc1ccc(OCC(=O)Nc2cccc([N+](=O)[O-])c2C)c(Br)c1,i
CCOc1ccc(CN2CCN(c3ccc([N+](=O)[O-])cc3)CC2)cc1,+
C=CCSc1nc(N)c(C#N)c(CC)c1C#N,i
Cc1ccc(OCC(=O)NN)cc1C,i
Brc1ccccc1OCCCCN1CCCCC1,i
CCC(C)c1ccc(OCCCCN2CCN(C)CC2)cc1 (configuration not stated),i
Cc1cc(C(C)(C)C)ccc1OCCN1CCN(C)CC1,+
CCc1ccccc1NC(=O)C1CC2CCC1C2 (configuration not stated),i
COc1ccccc1N1CCN(C2CCN(CC3CC4C=CC3C4)CC2)CC1 (configuration not stated),+
CC(C)NC(=O)c1ccccc1NC(=O)c1ccc(F)cc1,i
Cc1cccc(NC(=O)c2ccc(OC(C)C)cc2)c1C,i
Cc1cc(OCc2nc(-c3cccnc3)no2)cc(C)c1Br,i
Cc1cc(NC(=O)C2CCCCC2)no1,i
O=[N+]([O-])c1ccc(S(=O)(=O)N2CCN(Cc3cc(Br)ccc3O)CC2)cc1,i
CCOc1ccc(CN2CCN(S(=O)(=O)c3ccccc3[N+](=O)[O-])CC2)cc1,i
CCOc1ccc(OCC)c(S(=O)(=O)N2CCN(c3ccccc3F)CC2)c1,i
COc1cc(C(=O)N2CCN(Cc3ccc(OC)c(OC)c3OC)CC2)cc(OC)c1OC,i
SMILES,Chlamy TAG
O=C(C1CCN(CCCc2ccccc2)CC1)N1CCCCC1,i
O=C(Nc1ncc(Cc2ccc(F)cc2)s1)C1CCCO1 (configuration not stated),i
CCOC(=O)N1CCN(C/C(C)=C/c2ccccc2)CC1,i
O=C(NCC1CCCO1)c1cc(-c2ccc3c(c2)OCO3)nc2ccccc12 (configuration not stated),+
O=S(=O)(c1ccc(Cl)cc1)N1CCN(C2CCCC2)CC1,i
O=C(CSc1nnc(-c2ccncc2)o1)Nc1nccs1,i

# Compound activity as filed in PubChem BioAssay.
